In this experiment the target is PUM1 PUF domain R5-TRA (Homo sapiens, UniProt Q14671 828-1176, C1007T;Q1011A). Kind of experiment: yeast three-hybrid, YBZ-1, SC-Leu-His + 0.5 mM 3-AT, 4 days. Particulars: tags: N-Gal4 AD-HA kept; label: inside an RPR1-promoter hybrid RNA with tandem MS2 sites; ssRNA. Put shortly:
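A centromeric plasmid in strain YBZ-1 co-expressed Pumilio-1 PUF domain libraries, randomized at the three base-contacting residues of each repeat, with matching RNA elements; the strain carries a LexA–MS2 coat fusion and a HIS3 reporter. After four days on SC-Leu (input) or SC-Leu-His + 0.5 mM 3-AT (selection), the repeat regions were PCR-amplified and Illumina-sequenced. The interaction score is the log change in variant frequency from input to selection, using log2 and a pseudocount of 1 where absent.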
Sequence of PUM1 PUF domain R5-TRA (Q14671 828-1176 C1007T/Q1011A): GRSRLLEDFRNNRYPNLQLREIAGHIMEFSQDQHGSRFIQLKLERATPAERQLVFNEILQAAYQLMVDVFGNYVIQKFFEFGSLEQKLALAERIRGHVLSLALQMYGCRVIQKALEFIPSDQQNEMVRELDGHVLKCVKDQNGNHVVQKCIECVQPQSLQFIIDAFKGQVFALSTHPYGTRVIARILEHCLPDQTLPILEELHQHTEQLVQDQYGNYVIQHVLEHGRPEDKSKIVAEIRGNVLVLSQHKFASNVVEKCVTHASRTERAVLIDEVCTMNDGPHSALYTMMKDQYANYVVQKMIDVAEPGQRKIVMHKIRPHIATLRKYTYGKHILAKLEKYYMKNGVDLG
As to “GGCUAGAACUAGUGGAUCCCCCGGCGCCCGGCGGCUCGAGCCCGGGUAAGUGUGAAUAGUCUGCAUGCCGCCGGGCGCCAUGCCUGCAGGUCGACUCUAGAAAACAUG”, the binding signal is 1.91 log2 enrichment (interaction score).

For the sequence “GGCUAGAACUAGUGGAUCCCCCGGCGCCCGGCGGCUCGAGCCCGGGUAAGUGUUAAUAGUCUGCAUGCCGCCGGGCGCCAUGCCUGCAGGUCGACUCUAGAAAACAUG”, the binding signal is 2.4 log2 enrichment (interaction score).

With “GGCUAGAACUAGUGGAUCCCCCGGCGCCCGGCGGCUCGAGCCCGGGUAAGUGUAAAUAGUCUGCAUGCCGCCGGGCGCCAUGCCUGCAGGUCGACUCUAGAAAACAUG”, the binding signal was 2.82 log2 enrichment (interaction score).

Source of the values: publication PMC8384837, “Expanding the binding specificity for RNA recognition by a PUF domain”.
